Results filed as inconclusive are left out. The source made the active and inactive calls. The call rests on the fitted dose curve; in most records, active means well fitted curve in the direction sought with a large enough effect; inconclusive means small, poorly fitted or top-dose-only effect, or another doubt; inactive means no such curve, though single readings can be large; an effect the other way counts as inactive or inconclusive.

Assay [1] is described as follows: Quantitative High-Throughput drug screen in 47 multiple myeloma cell lines against the NCATS MIPE library collection: AMO1_DSMZ cell viability assay (AID 1918927; further: nearly all actives have a fitted effect of over 30% in size). In short, it runs like this:
(§1)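 We plated 500 myeloma cells per well, pinned in MIPE 4.0 compounds, and incubated for 48 hours at 37C. ATP was then quantified with CellTiter-Glo, with DMSO and media-only wells defining 100% and 0%.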

Assay [2] can be described thus: Quantitative High-Throughput drug screen in 47 multiple myeloma cell lines against the NCATS MIPE library collection: ARD_JJKsccE7 cell viability assay (AID 1918929). In short, it runs like this: as §1
A short description of assay [3]: Quantitative High-Throughput drug screen in 47 multiple myeloma cell lines against the NCATS MIPE library collection: Karpas620_DSMZ cell viability assay (AID 1918959). Further: nearly all actives have a fitted effect of over 30% in size. In a few lines: (§2)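 Relative luminescence from CellTiter-Glo served as the viability signal, referenced to DMSO-treated (100%) and cell-free medium (0%) controls. Treatment lasted 48 hours at 37C with 500 cells per well.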

Assay [4] can be described thus: Quantitative High-Throughput drug screen in 47 multiple myeloma cell lines against the NCATS MIPE library collection: KMM1_JCRB cell viability assay (AID 1918960). Further: nearly all actives have a fitted effect of over 30% in size. In a few lines: (§3)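 Cell viability inhibition in this qHTS is measured via ATP content (CellTiter-Glo) after 48 h drug exposure at 37 °C. Wells hold 500 cells; DMSO-treated wells define 100% and medium-only wells 0%.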

The nature of assay [5]: Quantitative High-Throughput drug screen in 47 multiple myeloma cell lines against the NCATS MIPE library collection: KHM11_PLB cell viability assay (AID 1918962). Further: nearly all actives have a fitted effect of over 35% in size. In short, it runs like this: as §2
Assay [6] in a line: Quantitative High-Throughput drug screen in 47 multiple myeloma cell lines against the NCATS MIPE library collection: JIM1_ECACC cell viability assay (AID 1918964). In a few lines: as §1
The nature of assay [7]: Quantitative High-Throughput drug screen in 47 multiple myeloma cell lines against the NCATS MIPE library collection: INA6_PLB cell viability assay (AID 1918965; further: nearly all actives have a fitted effect of over 55% in size). In short, it runs like this:
as §2

Assay [8] is described as follows: Quantitative High-Throughput drug screen in 47 multiple myeloma cell lines against the NCATS MIPE library collection: H1112_PLB cell viability assay (AID 1918967; further: nearly all actives have a fitted effect of over 30% in size). In a few lines:
as §1

A short description of assay [9]: Quantitative High-Throughput drug screen in 47 multiple myeloma cell lines against the NCATS MIPE library collection: KMS27_JCRB cell viability assay (AID 1918970). Further: nearly all actives have a fitted effect of over 30% in size. In short, it runs like this: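 Viability inhibition screen, 48 h compound exposure, luminescent ATP read-out.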
The nature of assay [10]: Quantitative High-Throughput drug screen in 47 multiple myeloma cell lines against the NCATS MIPE library collection: Karpas25_ECACC cell viability assay (AID 1918968; further: nearly all actives have a fitted effect of over 35% in size). In a few lines:
as §1

Assay [11] can be described thus: Quantitative High-Throughput drug screen in 47 multiple myeloma cell lines against the NCATS MIPE library collection: KMS12BM_JCRB cell viability assay (AID 1918971). Further: nearly all actives have a fitted effect of over 35% in size. In short, it runs like this: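 Viability readout: CellTiter-Glo luminescence following 5 min room-temperature incubation with reagent. Prior exposure: 48 h, 37C, humidified 5% CO2, 500 cells per well.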

Assay [12] can be described thus: Quantitative High-Throughput drug screen in 47 multiple myeloma cell lines against the NCATS MIPE library collection: Delta47_JCRB cell viability assay (AID 1918925; further: nearly all actives have a fitted effect of over 45% in size). In short, it runs like this:
as §1

Assay [13] is described as follows: Quantitative High-Throughput drug screen in 47 multiple myeloma cell lines against the NCATS MIPE library collection: EJM_DSMZ cell viability assay (AID 1918926; further: nearly all actives have a fitted effect of over 30% in size). In short, it runs like this:
as §1

Assay [14] in a line: Quantitative High-Throughput drug screen in 47 multiple myeloma cell lines against the NCATS MIPE library collection: ARP1_JJKsccF8 cell viability assay (AID 1918928; further: nearly all actives have a fitted effect of over 40% in size). In a few lines:
as §3

The nature of assay [15]: Quantitative High-Throughput drug screen in 47 multiple myeloma cell lines against the NCATS MIPE library collection: JIM3_ECACC cell viability assay (AID 1918963; further: nearly all actives have a fitted effect of over 35% in size). In a few lines: as §2
The nature of assay [16]: Quantitative High-Throughput drug screen in 47 multiple myeloma cell lines against the NCATS MIPE library collection: Karpas417_ECACC cell viability assay (AID 1918961). Particulars: Karpas417 myeloma viability, CellTiter-Glo ATP luminescence, 48 h; viability (% of DMSO): at 45.8 µM (top of the series). In short, it runs like this:
as §2
A general note: ATP-based viability assays read luminescence as a measure of living cells.
Potency means the concentration at half of the fitted maximal effect.

In the case of `CC1(C)NC(=O)N(c2ccc([N+](=O)[O-])c(C(F)(F)F)c2)C1=O`, the Potency result in [1], in [2], in assay [3], in assay [4], in [5] and in assay [9] was “inactive” throughout. In addition, the values for the Potency in [6], in [7] and in assay [8] were 0.235 µM (active), 3.32 µM (active) and 11.8 µM (active), respectively.

On to `Clc1ccc(C(Cn2ccnc2)OCc2ccc(Sc3ccccc3)cc2)c(Cl)c1` (configuration not stated), for which the Potency in [1] is 20.9 µM (active); in assay [2] it was 26.4 µM (active); in assay [3], 18.7 µM (active); in [4], 20.9 µM (active); in assay [6], 20.9 µM (active); in assay [7], 26.4 µM (active). The values for the Potency in [10], in assay [9] and in [11] were 18.7 µM (active), 18.7 µM (active) and 26.4 µM (active), respectively.

In the case of `CCN(CC)CCOc1ccc(Cc2ccccc2)cc1`, the Potency entry in assay [12], in [5] and in [8] was “inactive” each time. The Potency was 20.9 µM (active) in assay [1], 14.8 µM (active) in [3] and 14.8 µM (active) in [10].

With `COc1c2occc2cc2ccc(=O)oc12`, the Potency result in assay [12], in assay [13], in [1], in assay [14], in assay [3] and in [4] was “inactive” each time. In addition, the Potency result in assay [5], in [15], in assay [6], in [8] and in [9] was “inactive” each time. In addition, the Potency in assay [11] was 20.9 µM (active).

For `O=C(O)c1cc(=O)c2c(OCC(O)COc3cccc4oc(C(=O)O)cc(=O)c34)cccc2o1`, the Potency entry in assay [13], in [1], in assay [14], in [2], in [4] and in [8] was “inactive” each time. Moreover, the Potency result in assay [10] is “inactive”.

In the case of `CCOC(=O)C(C)Oc1cccc2c(=O)n(CC(=O)Nc3ccc4c(c3)OCCO4)ccc12` (configuration not stated), the Potency result in assay [13], in [2], in [3], in [5], in assay [6] and in assay [7] was “inactive” in each case. Moreover, the Potency entry in assay [8] and in assay [9] was “inactive” each time. For the same compound, the Potency in [1] was 16.6 µM (active); in assay [4], 13.2 µM (active); in assay [11] it was 23.5 µM (active).

Take `CC1=C(C(=O)O)N2C(=O)[C@@H](NC(=O)[C@H](N)C3=CCC=CC3)[C@H]2SC1`: the Potency entry in assay [12], in assay [13], in [14], in assay [3], in [4] and in [5] was “inactive” each time. Also, the Potency result in assay [15], in assay [7], in [8], in [10], in [9] and in assay [11] was “inactive” throughout.

For `Cc1ccc(S(=O)(=O)NC(=O)NN2CC3CCCC3C2)cc1` (configuration not stated), the Potency in assay [12] was 18.7 µM (active); in assay [1], 23.5 µM (active); in assay [14] it was 26.4 µM (active); in [2], 26.4 µM (active); in [4] it was 23.5 µM (active); in [15], 23.5 µM (active). The Potency in [7] was 20.9 µM (active); in [10], 26.4 µM (active); in assay [9], 20.9 µM (active).

`Cc1cccc(C)c1OCC(=O)N[C@@H](Cc1ccccc1)[C@@H](O)C[C@H](Cc1ccccc1)NC(=O)[C@H](C(C)C)N1CCCNC1=O`: the Potency was 8.33 µM (active) in assay [1]; 5.9 µM (active) in assay [2]; 6.62 µM (active) in assay [4]; 20.9 µM (active) in assay [15]; 16.6 µM (active) in assay [8]. Besides, in assay [5], the Potency result was “inactive”.

Take `COC1=C(OC)C(=O)C(CCCCCCCCCCO)=C(C)C1=O`: the Potency in [12] was 18.7 µM (active); in assay [1] it was 10.5 µM (active); in [14] it was 23.5 µM (active); in [2] it was 20.9 µM (active); in assay [3] it was 11.8 µM (active); in [4], 18.7 µM (active). The Potency in [5] was 26.4 µM (active); in assay [7], 18.7 µM (active); in [10], 13.2 µM (active); in assay [9], 18.7 µM (active); in assay [11], 16.6 µM (active). The Potency entry in [13] was “inactive”.

`Cc1cc(Cl)ccc1OCCCC(=O)NO`: the Potency in assay [12] is 2.96 µM (active); in assay [13], 0.296 µM (active); in assay [2] it was 20.9 µM (active); in [5], 11.8 µM (active); in assay [8] it was 7.43 µM (active); in [10], 2.96 µM (active). Besides, the Potency is 3.32 µM (active) in assay [9] and 16.6 µM (active) in assay [11].

Consider `Cc1cc2cc3c(C)cc(=O)oc3c(C)c2o1`, for which the Potency in assay [12] is 20.9 µM (active); in assay [13] it was 5.9 µM (active); in assay [3] it was 23.5 µM (active); in assay [10], 20.9 µM (active); in [9], 26.4 µM (active); in assay [11] it was 16.6 µM (active).

For the compound `O=C(NCC1CCCCN1)c1cc(OCC(F)(F)F)ccc1OCC(F)(F)F` (configuration not stated), the Potency was 8.33 µM (active) in [12]; 3.32 µM (active) in assay [1]; 3.72 µM (active) in [2]; 1.32 µM (active) in assay [3]; 2.64 µM (active) in assay [4]; 0.0743 µM (active) in assay [16]. The Potency in assay [5] is 9.35 µM (active); in assay [15], 8.33 µM (active); in assay [6] it was 1.87 µM (active); in [8], 8.33 µM (active); in [10], 9.35 µM (active); in [9], 0.526 µM (active). In addition, the Potency entry in assay [13] was “inactive”.

Regarding `O=C1NC(=O)C(c2ccccc2[N+](=O)[O-])=C1Nc1ccc(O)c(Cl)c1`, the Potency result in assay [13], in assay [14], in [3], in assay [6], in assay [8] and in [9] was “inactive” each time. Also, the Potency in assay [10] is 13.2 µM (active).

`CNC[C@@H](O)[C@@H](O)[C@H](O)[C@H](O)CO`: the Potency entry in assay [13], in [1], in assay [14], in assay [2], in [3] and in assay [15] was “inactive” throughout. Also, the Potency result in assay [6] and in [9] was “inactive” throughout. Moreover, the Potency in [10] was 20.9 µM (active).

Regarding `N=C(N)c1ccc2cc(OC(=O)c3ccc(N=C(N)N)cc3)ccc2c1`, the Potency is 18.7 µM (active) in assay [13], 9.35 µM (active) in assay [10] and 23.5 µM (active) in [11]. The Potency entry in [1], in assay [2], in assay [3], in [4], in assay [15] and in assay [6] was “inactive” each time. Moreover, the Potency entry in [8] and in assay [9] was “inactive” in each case.

Source of the values: PubChem BioAssay (NCATS).
